Experimental data taken from paper PMC4336329 (PLoS ONE, 2015).
About 14,000 (4.5%) of roughly 310,000 compounds showed an effect of 50% or more. Effects have a minus sign here. For the sample, strong results were picked, then their nearest neighbours and some compounds at random.

target: human ether-à-go-go-related gene (hERG) potassium channel (human, UniProt Q12809); experiment: primary screen, population patch clamp on CHO cells stably expressing hERG; higher = less effect of the substance
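Also: peak tail current of the secondary pulse compared with the same well before compound.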

Sequence of human ether-à-go-go-related gene (hERG) potassium channel (Q12809 whole entry, looked up): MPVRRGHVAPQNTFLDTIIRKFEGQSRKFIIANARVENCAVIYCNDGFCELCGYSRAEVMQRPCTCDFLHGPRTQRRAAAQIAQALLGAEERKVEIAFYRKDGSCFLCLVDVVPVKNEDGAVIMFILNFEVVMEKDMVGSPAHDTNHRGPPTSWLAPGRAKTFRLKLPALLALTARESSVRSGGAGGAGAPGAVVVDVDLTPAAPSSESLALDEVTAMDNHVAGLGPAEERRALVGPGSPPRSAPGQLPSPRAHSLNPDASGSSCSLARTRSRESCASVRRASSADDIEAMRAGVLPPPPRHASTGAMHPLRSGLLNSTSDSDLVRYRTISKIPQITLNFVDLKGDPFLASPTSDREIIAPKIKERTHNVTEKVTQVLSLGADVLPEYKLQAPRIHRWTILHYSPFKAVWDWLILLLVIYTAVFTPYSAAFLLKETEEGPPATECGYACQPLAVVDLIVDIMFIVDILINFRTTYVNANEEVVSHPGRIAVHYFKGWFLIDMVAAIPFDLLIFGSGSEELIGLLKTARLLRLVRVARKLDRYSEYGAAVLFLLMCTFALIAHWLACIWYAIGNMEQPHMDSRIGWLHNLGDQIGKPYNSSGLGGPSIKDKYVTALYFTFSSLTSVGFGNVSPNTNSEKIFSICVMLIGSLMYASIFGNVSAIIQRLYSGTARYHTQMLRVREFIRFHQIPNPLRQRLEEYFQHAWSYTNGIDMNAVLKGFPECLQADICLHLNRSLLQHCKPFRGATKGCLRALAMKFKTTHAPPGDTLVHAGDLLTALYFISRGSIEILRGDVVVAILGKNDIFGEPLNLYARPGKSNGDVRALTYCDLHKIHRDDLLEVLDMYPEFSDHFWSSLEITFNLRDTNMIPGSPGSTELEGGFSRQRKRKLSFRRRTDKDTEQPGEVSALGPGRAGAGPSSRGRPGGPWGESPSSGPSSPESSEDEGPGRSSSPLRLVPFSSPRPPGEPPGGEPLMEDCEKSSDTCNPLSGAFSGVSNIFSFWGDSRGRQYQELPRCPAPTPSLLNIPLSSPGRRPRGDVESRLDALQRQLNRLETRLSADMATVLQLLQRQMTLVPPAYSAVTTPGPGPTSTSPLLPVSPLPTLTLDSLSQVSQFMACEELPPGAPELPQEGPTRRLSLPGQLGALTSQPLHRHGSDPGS

| SMILES | hERG current change (%, negative = inhibition) at 10uM [%] |
| --- | --- |
| O=C(NNC(=O)c1cc(-c2ccc(Cl)cc2Cl)nc2ccccc12)Nc1ccccc1 | 1.72 |
| CCOC(=O)Cc1csc(NC(=O)c2ccc3c(c2)OCO3)n1 | -22.8 |
| CCOC(=O)Cn1c(=NC(=O)c2cccs2)sc2cc(C(=O)OC)ccc21 | 17.4 |
| COc1cc(OC)nc(Oc2ccccc2C(=O)Oc2ccc(Cl)cc2)n1 | -21.6 |
| Cc1cc(C)n(-c2ccc(S(=O)(=O)N3CCOCC3)cc2[N+](=O)[O-])n1 | -10.9 |
| C/C(=N\N1CCN(C2c3ccccc3-c3ccccc32)CC1)c1cccnc1 | -2.47 |
| COc1ccc(NC(=O)C/C(C)=N/NC(=O)c2ccncc2)c([N+](=O)[O-])c1 | -59.8 |
| COc1ccc(/C=N/NC(=O)c2ccc(CN3c4cccc5cccc(c45)S3(=O)=O)cc2)cc1 | 4.03 |
| COc1ccc(C(CCNCc2ccc(OC)c(OC)c2)c2ccc(F)cc2)cc1 (stereo not shown) | -71.3 |
| O=C(CSc1nnnn1-c1ccc(F)cc1)NCc1cccs1 | -0.104 |
| Cc1ccccc1-c1nnc(-c2ccccc2)o1 | -6.58 |
| COC(=O)c1oc2nc(C)cc(C)c2c1N | -4.33 |
| CCc1ccc(NC(=O)CSc2nc3ccccc3c(=O)n2CCCC(=O)N2CCCC2)cc1 | -27.9 |
| CCOc1ncccc1C(=O)Nc1cc(S(=O)(=O)N2CCCCC2)ccc1OC | -8.23 |
| COc1ccc(N2CCN(C(=O)c3ccc4c(c3)CCN4S(=O)(=O)c3ccccc3)CC2)cc1 | -23.2 |
| C/C(=N\NC(=O)c1nc2ccccn2c1C)c1cccc([N+](=O)[O-])c1 | -23.4 |
| CCN1CCN(S(=O)(=O)c2ccc(Cl)c(C(=O)N(C)Cc3cccc(Cl)c3Cl)c2)CC1 | -61.3 |
| CC(=O)c1cccc(OCc2cc(C(=O)N(C)C(C)c3ccccn3)no2)c1 (stereo not shown) | -4.32 |
| Cc1ccc(N2CCN(S(=O)(=O)c3nnc(NC(=O)c4ccco4)s3)CC2)cc1 | 15.6 |
| O=S(=O)(c1cccc(F)c1)N1CCN(Cc2ccc3c(c2)OCO3)CC1 | -35.8 |
| O=C(Nc1ccc(C(=O)O)cc1)/C(=C\c1ccccc1)NC(=O)c1ccc(Br)cc1 | 7.33 |
| O=C(CS(=O)(=O)Cc1ccccc1)Nc1ccccc1Cl | 1.09 |
| CCOc1cc(/C=N/NC(N)=O)cc(Br)c1OCC(=O)Nc1ccccc1C | -65.7 |
| COc1ccc(OC)c(N2CC(O)(c3cccs3)[N+]3=C2SCCC3)c1.[Br-] (stereo not shown) | -50.5 |
| COc1ccc(/C(O)=C2/C(=O)C(=O)N(CCCN3CCOCC3)C2c2ccc(C(C)C)cc2)cc1 (stereo not shown) | 24.6 |

| SMILES | hERG current change (%, negative = inhibition) at 10uM [%] |
| --- | --- |
| CCOC(=O)CNC(=O)c1ccc2[nH]c3c(c2c1)CCCC3 | 11.5 |
| Cc1cc(OC(C)C(=O)NCCN2CCOCC2)c2c(C)c(C)c(=O)oc2c1 (stereo not shown) | 9.89 |
| CCOC(=O)N1CCN(C(=O)c2cc3cc(OC)c(OC)cc3[nH]2)CC1 | 5.96 |
| NC(=O)C1CCN(c2cc(Cl)ccc2[N+](=O)[O-])CC1 | 3.89 |
| CC(=O)OC(C(=O)NC1CCCCC1)c1ccncc1 (stereo not shown) | -11.7 |
| C=CCNC(=O)NC(=O)CSc1nc2cc([N+](=O)[O-])ccc2n1-c1cccc(C(F)(F)F)c1 | 20.8 |
| COc1cccc(-c2cccc(NC(=O)C3CCN(Cc4cccc(C)n4)CC3)c2)c1 | -80.1 |
| Cc1ccc(NS(=O)(=O)c2ccc(C(=O)N3CCCCCC3)cc2)cc1 | -8.38 |
| COc1ccc2cc(CN(C(=O)Nc3ccccc3OC)C3CCCC3)c(=O)[nH]c2c1 | -46.9 |
| Cc1cccc(C)c1OCC(O)CN1CCN(c2ccccn2)CC1 (stereo not shown) | -35.5 |
| CCN1C(=C(C#N)C#N)C=Cc2ccccc21 | 15.8 |
| O=S(=O)(c1ccc(OCC(O)CN2CCN(c3ccc(F)cc3)CC2)cc1)N1CCOCC1 (stereo not shown) | -18.2 |
| N#Cc1c(Nc2ccccc2)sc(C(=O)c2ccccc2)c1N | -7.02 |
| CCOC(=O)C1(Cc2ccc(Cl)cc2)CCN(C(C)CCn2cccn2)CC1 (stereo not shown) | -87.2 |
| O=C(COC(=O)CNC(=O)c1ccc(Cl)cc1Cl)NC1CCCCCCC1 | 15.8 |
| CN(C)CCCNc1ccc(S(N)(=O)=O)cc1[N+](=O)[O-] | -13.1 |
| COc1ccc(-c2nnc(SCC(=O)NCc3cccs3)n2C)cc1 | -1.49 |
| N#Cc1c(NC(=O)COC(=O)c2ccc(S(=O)(=O)N3CCCC3)cc2)sc2c1CCCCC2 | 6.38 |
| CC1CN(C(=O)COC(=O)c2c(Cl)cccc2Cl)CC(C)O1 (stereo not shown) | 6.73 |
| O=C(Oc1ccccc1)n1c(=S)oc2ccccc21 | 12.2 |
| NNC(=O)CN1C(c2ccccc2)=Nc2ccc(Br)cc2C1c1ccccc1 (stereo not shown) | -20 |
| Cc1ccccc1C(=O)N1N=C(c2cccc(NS(C)(=O)=O)c2)CC1c1cccs1 (stereo not shown) | -6.36 |
| Nc1nonc1C(=O)NCCNC(=O)c1cccs1 | -58.7 |
| CCOC(=O)C1CCN(CC(O)COCc2ccc(Cl)cc2)CC1.Cl (stereo not shown) | -79.2 |
